High-throughput results as filed in PubChem BioAssay.
Compounds with a hit are over-represented: about 8.9% of the library has one in this group of screens.
M1 antag: M1 muscarinic receptor (rat) antagonism. CHO-M1 cells, Fluo-4 calcium, ACh EC80 antagonist mode; stronger effect = lower value. B-score at 10 µM. hit rate 3.4% among 64,000;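 active = calcium fluorescence response, raw or row-and-column corrected B-score, differing from the plate sample mean either way at a set confidence level, mostly lower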
M1 ag: M1 muscarinic receptor agonism; CHO-M1 cells, Fluo-4 calcium fluorescence, agonist mode; stronger effect = higher value; B-score at 10 µM; hit rate 3% among 64,000; AID 626;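 active = fluorescence rise, raw or as B-score row- and column-corrected plate score, outside the 99.7% band of its plate's samples, either direction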
D1 mod: allosteric modulators of human D1 dopamine receptor | HEK293 D1, CRE-luciferase, dopamine EC30 potentiation; actives deviate in either direction | B-score at 10 µM | hit rate 5.9% among 58,000 | AID 641;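 active = luminescence count or its row- and column-corrected plate score outside the 99.7% band of the plate's sample wells, on either side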
Target sequence (P21728 whole entry, looked up): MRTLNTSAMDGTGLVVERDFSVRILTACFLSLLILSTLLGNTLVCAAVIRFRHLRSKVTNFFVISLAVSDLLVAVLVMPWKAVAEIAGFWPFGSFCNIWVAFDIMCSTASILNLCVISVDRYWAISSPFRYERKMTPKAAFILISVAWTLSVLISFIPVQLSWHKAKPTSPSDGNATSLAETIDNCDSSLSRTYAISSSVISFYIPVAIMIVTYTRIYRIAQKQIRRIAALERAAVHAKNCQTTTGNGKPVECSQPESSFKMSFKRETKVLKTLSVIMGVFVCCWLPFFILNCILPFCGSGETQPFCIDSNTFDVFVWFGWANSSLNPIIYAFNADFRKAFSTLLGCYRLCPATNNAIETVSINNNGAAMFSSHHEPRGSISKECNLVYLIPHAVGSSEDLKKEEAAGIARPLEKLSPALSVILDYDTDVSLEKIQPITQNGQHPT
WNV NS2B-NS3 inh: blocks West Nile virus NS2B-NS3 protease activity | P06935 | WNV NS2B-NS3 protease, fluorogenic substrate Ex360/Em465; stronger effect = lower value | z-score (no concentration beside the values) | hit rate 0.18% among 65,000 | AID 577; in the data active = z-score below about -3
mHtt clearance: compounds clearing mutant huntingtin protein. HeLa Exon1htt(103Q)mCFP, aggregate imaging; zero = plate's median compound well. inhibition, % at 1.5 µM. hit rate 0.42% among 47,000;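 active = inhibition of aggregate fluorescence above about 70%, also judged a hit by eye on the cell image, limit read from the data, passing the limit was not always enough; inconclusive = no rule stated for this call; inactive = not judged a hit on image review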;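 also: cells exposed to compound for three days before fixation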
M1 agonist conf: confirmation of rat M1 muscarinic receptor agonists. hit rate 19% among 1,700. CHO-M1 cells, Fluo-4 calcium fluorescence, agonist mode; actives lie on both sides. shares compounds with M1 ag. fluorescence change (max-min) at 10 µM;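 active = fluorescence change differs from the solvent-only DMSO control mean at a set confidence level in both duplicate runs; inconclusive = differs from solvent-only control mean in just one of two runs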;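 also: an EC20 dose of acetylcholine follows compound addition during the same imaging run; raw fluorescence intensity difference in instrument units with no normalization to controls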
M4 ag counter: activates rat M4 receptor in counter-screen for M1 agonists. shares compounds with M1 ag. CHO M4/Gqi5 cells, Fluo-4 calcium fluorescence, agonist mode; actives lie on both sides. fluorescence change (max-min) at 10 µM. hit rate 9% among 1,700. AID 1741;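 active = fluorescence change differing from the plate's solvent-only control wells at 99.7% confidence in both duplicates, whether higher or lower; inconclusive = differs from solvent controls in only one of two duplicates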
Starred values were filed as active, the others as inactive; ? = inconclusive; · = not tested or not shown.

SMILES	M1 antag	M1 ag	D1 mod	WNV NS2B-NS3 inh	mHtt clearance	M1 agonist conf	M4 ag counter
C=CCOC(=O)C1=C(C)OC(N)=C(C#N)C1c1ccoc1 (stereo not given)	0.744	20.6*	·	-0.24	17.2	11.9	0.98
N#Cc1c(NC(=O)c2nc3ncccn3n2)sc2c1CCCCC2	0.106	-1.8*	-4.29*	3.62	64.3	?	-39.9
Cc1ccc(C(=O)CSc2nc(C)cc(SCc3nnc(-c4ccccc4)o3)n2)cc1	0.65	-0.139	-0.331	-0.07	·	·	·
N#C/C(C(=O)NCc1ccco1)=C1/SC(Cc2ccc(F)cc2)C(=O)N1c1ccccc1 (stereo not given)	0.195	2.4*	-0.499	-0.48	·	-21	?
COc1ccc(C2N3CC4(C)CN2CC(C)(C3)C4)cc1OC (stereo not given)	0.475	-3.1*	·	1.05	·	-13.9	-64.8*
CC(C(=O)N1CCOCC1)(c1ccccc1)c1ccccc1	0.469	0.0263	0.0954	0.12	-12.3	·	·
O=C1c2cccnc2C(=O)N1C1CCCCC1	-0.125	0.482	0.774	1.13	58.3	·	·
Cc1nn(-c2ccc(Cl)cc2)c2sc(C(=O)N3CCN(c4ccccn4)CC3)cc12	-0.0214	-0.157	2.01	-0.14	·	·	·
COc1ccccc1OCC(=O)c1[nH]c(C)c(C(C)=O)c1C	-1.42	8.63*	-0.123	-1.63	27.4	4.47	-6.84
O=C(O)CCCNS(=O)(=O)c1ccc(NCc2ccccc2)c(C(=O)O)c1	0.035	-0.0216	0.281	0.06	·	·	·
CC(CN1CCOCC1)(NS(=O)(=O)c1ccccc1)c1ccccc1 (stereo not given)	-0.0886	17.5*	-0.397	0.33	3.4	?	-37.4
CCOC(=O)C(C)Sc1nnc2n1C(C)(C)Cc1ccccc1-2 (stereo not given)	·	·	0.292	0.99	·	·	·
CCOC(=O)C1CCN(c2nc3ccccc3nc2C(C#N)C(=O)OC(C)C)CC1 (stereo not given)	-0.369	27.8*	-0.283	-0.56	·	6.42	-32.5
Cc1cccc(N2CCN(C(=O)c3ccc(CS(=O)(=O)c4ccccc4C)o3)CC2C)c1 (stereo not given)	-2.16*	9.2*	-0.119	-0.06	·	?	-29.7
Cc1ccc2c(COn3nnc4ccc(S(=O)(=O)N(C)C)cc43)cc(=O)oc2c1C	-0.0188	20.8*	0.554	0.35	·	-10.3	-29.5
CC1CCCN(c2nc3c(c(=O)[nH]c(=O)n3C)n2CCSc2nc3ccccc3o2)C1 (stereo not given)	-0.631	-0.478	·	1.32	·	·	·
COC(=O)c1ccc2c(=O)n(CCCCCC(=O)N3CCN(c4ccccc4)CC3)c(=O)[nH]c2c1	-1.72	10.8*	-0.691	0.27	·	-5.21	5.36
COc1ccccc1NC(=O)c1[nH]c(C)c(C(C)=O)c1C	1.07	0.0486	-0.537	-0.85	·	·	·
COc1ccc(OC)c(S(=O)(=O)N2CCC(C(=O)Nc3cccc(C)c3C)CC2)c1	-0.841	-0.519	-1.11	1.27	-27.7	·	·
Cc1cc(NC(=O)CSc2nnc(-c3ccc4c(c3)OCCO4)o2)no1	·	·	-0.226	-0.73	·	·	·
O=C(CSc1nc(C2CC2)nc2ccccc12)NCc1ccc2c(c1)OCO2	·	·	·	·	60.3	·	·
CCc1nnc(NC(=O)Cc2ccc(OCc3c(C)noc3C)cc2)s1	-0.143	1.16	0.299	0.32	-35.1	·	·
Cc1c(NC(=O)c2cccc(F)c2)c(=O)n(-c2ccccc2)n1C	-6.54*	8.89*	-0.706	0.27	·	-14.4	?
Cc1sc2ncnc(N3CCN(c4ncccn4)CC3)c2c1C	-0.178	1.97*	0.956	0.01	-56.8	-12.5	-44.8
COC(=O)c1[nH]c2ccc(C)cc2c1NC(=O)Nc1ccccc1OC	0.133	0.0506	-1.13	0.39	·	·	·
SMILES	M1 antag	M1 ag	D1 mod	WNV NS2B-NS3 inh	mHtt clearance	M1 agonist conf	M4 ag counter
O=C(CCCn1c(=O)c2sccc2n(CC(=O)OCc2ccccc2)c1=O)NCc1ccco1	-1.41	4.68*	-0.339	-0.31	-5.2	-28.4*	-72.1*
CCc1ccc(-c2nc(CSCC(=O)N3CCN(c4ccccn4)CC3)c(C)o2)cc1	-1.39	4.62*	-1.59	-0.2	-14.7	-6.26	?
O=C(CN1C(=O)C2CC=C(Cl)CC2C1=O)Nc1ccc(C(=O)O)cc1 (stereo not given)	-0.199	-1.62	0.459	0.37	·	·	·
COc1ccc(-c2nn(-c3ccccc3)cc2C(=O)O)cc1	-0.111	0.247	·	-1.74	·	·	·
CN(C)c1ccc(C=C2C(=O)OC(C)(C(C)(C)C)OC2=O)cc1 (stereo not given)	·	·	·	·	-3.9	·	·
COc1ccccc1N(CC(=O)Nc1cc(C)on1)S(=O)(=O)c1cccs1	-0.274	0.274	·	-0.31	·	·	·
O=C(C1CCN(c2nnc(-n3cccc3)s2)CC1)N1CCN(Cc2ccc3c(c2)OCO3)CC1	-1.31	-2.61*	-0.0696	0.96	·	-11.7	-61.6
CCCCCCOC(=O)C(C#N)c1nc2ccccc2nc1N1CCN(C)CC1 (stereo not given)	1.95*	5.07*	0.13	-0.62	·	-13.5	?
CC(=O)c1c(C)[nH]c(C(=O)OCCCCN2C(=O)c3ccccc3C2=O)c1C	-2.41*	6.36*	0.211	0.99	·	0.551	-88*
Cc1ccc(S(=O)(=O)Nc2nc(C)c(NC(=O)OCCCl)s2)cc1	·	·	·	·	5.4	·	·
CCCN1CCN(C(=O)CN2C(=O)CC(C)(C)S(=O)(=O)c3ccccc32)CC1	0.519	-0.0233	-0.426	1.63	-10.5	·	·
Cc1cccc(N2CCN(C(=O)C3CCN(S(=O)(=O)c4cccc5cccnc45)CC3)CC2C)c1 (stereo not given)	-1.85	8.62*	-3.8*	-0.00275	·	-11.6	?
C=CCn1c(=O)c2ccccc2n2c(SCc3nc(N)nc(Nc4ccccc4C)n3)nnc12	-0.961	3.99*	-0.594	1.56	·	?	-48.7
Cc1c(C(=O)OCCOC(C)C)[nH]c2c1C(=O)CC(c1ccco1)C2 (stereo not given)	-2.02*	6.73*	0.459	-0.97	·	?	-80.1*
COC(=O)c1ccc(C(=O)OC)c(NC(=O)CSCc2ccc(Br)cc2)c1	·	·	·	·	-9.1	·	·
COc1cccc(=O)c2c(C)oc(C)c12	0.708	44*	-0.183	0.81	?	536*	502*
COc1cccc(C2=CC(c3cccc(OC)c3OC(F)F)n3nnnc3N2)c1 (stereo not given)	0.315	-0.78	2.57	1.74	-65.3	·	·
NS(=O)(=O)c1cc2c(cc1Cl)NC=NS2(=O)=O	1.31	0.0363	-0.282	-1.85	·	·	·
O=C(NCCc1ccc(Cl)cc1)c1cnc2n(c1=O)CCS2	-0.0983	-2.85*	·	-0.71	·	?	-75.5
CN(C)c1ccc(/C=C/C(O)=C2/C(=O)N(C)C3(C)CC2c2ccccc2O3)cc1 (stereo not given)	0.172	28.4*	-0.51	0.6	-93.7	232*	229*
CC1CCN(c2nc(-c3ccccc3)cc(C(F)(F)F)n2)CC1	-0.117	1.28	0.617	-0.67	·	·	·
